Consider five compounds from ChEMBL document CHEMBL1961873, “Compounds: GSK PKIS; Assays: Nanosyn kinase panel” (2012).

Assay [1] deals with T1, Ephrin type-B receptor 2 (Homo sapiens) (UniProt P29323).
T1 sequence (whole entry): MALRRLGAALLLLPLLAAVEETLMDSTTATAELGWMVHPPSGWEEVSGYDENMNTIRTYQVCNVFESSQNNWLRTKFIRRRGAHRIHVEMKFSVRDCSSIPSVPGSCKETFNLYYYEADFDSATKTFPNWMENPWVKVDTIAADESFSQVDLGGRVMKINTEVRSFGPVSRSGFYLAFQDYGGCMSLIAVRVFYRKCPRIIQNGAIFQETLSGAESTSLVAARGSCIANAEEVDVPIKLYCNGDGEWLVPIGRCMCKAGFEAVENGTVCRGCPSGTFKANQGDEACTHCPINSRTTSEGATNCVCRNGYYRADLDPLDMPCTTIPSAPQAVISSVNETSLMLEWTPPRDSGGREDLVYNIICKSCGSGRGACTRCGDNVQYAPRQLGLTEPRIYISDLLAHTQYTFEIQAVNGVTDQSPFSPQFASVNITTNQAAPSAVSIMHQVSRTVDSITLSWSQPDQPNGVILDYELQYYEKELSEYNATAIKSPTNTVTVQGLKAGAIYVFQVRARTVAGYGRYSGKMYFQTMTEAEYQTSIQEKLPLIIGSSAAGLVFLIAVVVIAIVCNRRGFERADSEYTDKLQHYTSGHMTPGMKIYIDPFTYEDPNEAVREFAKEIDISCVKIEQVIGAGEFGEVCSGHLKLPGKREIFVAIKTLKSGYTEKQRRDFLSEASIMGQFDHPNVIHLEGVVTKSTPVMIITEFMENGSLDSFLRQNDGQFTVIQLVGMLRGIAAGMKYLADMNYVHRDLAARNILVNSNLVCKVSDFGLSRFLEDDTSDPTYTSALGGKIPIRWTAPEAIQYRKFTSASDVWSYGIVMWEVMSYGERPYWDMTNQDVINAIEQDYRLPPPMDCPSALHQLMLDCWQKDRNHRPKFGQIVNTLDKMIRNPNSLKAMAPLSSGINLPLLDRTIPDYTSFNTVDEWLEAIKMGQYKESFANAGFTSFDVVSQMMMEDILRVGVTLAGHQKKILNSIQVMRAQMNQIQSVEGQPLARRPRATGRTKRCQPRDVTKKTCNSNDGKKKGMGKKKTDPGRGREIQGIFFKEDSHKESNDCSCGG
To be noted: at 1 µM.

The target of assay [2] is T2, Ephrin type-B receptor 3 (Homo sapiens) (UniProt P54753).
T2 sequence (whole entry): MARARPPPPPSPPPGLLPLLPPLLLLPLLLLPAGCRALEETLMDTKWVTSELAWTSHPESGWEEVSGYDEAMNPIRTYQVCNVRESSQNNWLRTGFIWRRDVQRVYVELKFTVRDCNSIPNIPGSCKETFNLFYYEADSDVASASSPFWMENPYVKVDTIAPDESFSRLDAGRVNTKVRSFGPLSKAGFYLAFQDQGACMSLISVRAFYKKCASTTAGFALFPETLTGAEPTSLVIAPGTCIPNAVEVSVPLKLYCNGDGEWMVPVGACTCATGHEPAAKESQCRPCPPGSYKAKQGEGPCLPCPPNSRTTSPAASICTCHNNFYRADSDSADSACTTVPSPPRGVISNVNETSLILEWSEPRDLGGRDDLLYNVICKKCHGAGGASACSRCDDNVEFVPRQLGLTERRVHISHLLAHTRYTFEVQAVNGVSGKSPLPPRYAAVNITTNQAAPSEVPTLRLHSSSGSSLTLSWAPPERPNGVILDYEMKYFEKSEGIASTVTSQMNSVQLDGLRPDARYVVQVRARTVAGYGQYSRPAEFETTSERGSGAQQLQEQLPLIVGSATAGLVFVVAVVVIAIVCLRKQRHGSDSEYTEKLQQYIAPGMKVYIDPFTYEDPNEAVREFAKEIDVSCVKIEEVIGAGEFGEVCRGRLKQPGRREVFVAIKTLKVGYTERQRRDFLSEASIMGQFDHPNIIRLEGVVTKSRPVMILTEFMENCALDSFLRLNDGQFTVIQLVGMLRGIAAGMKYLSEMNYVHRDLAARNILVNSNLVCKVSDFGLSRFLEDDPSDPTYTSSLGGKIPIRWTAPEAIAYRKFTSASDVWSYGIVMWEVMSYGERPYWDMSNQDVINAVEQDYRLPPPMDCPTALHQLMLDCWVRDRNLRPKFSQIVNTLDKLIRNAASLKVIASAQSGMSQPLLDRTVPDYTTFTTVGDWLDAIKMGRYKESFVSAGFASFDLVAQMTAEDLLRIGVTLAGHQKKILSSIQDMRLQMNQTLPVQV
To be noted: at 0.1 µM.

In assay [3] the target is T2, Ephrin type-B receptor 3 (Homo sapiens). To be noted: at 1 µM.
In assay [4] the target is T3, Ephrin type-B receptor 4 (Homo sapiens) (UniProt P54760).
T3 sequence (whole entry): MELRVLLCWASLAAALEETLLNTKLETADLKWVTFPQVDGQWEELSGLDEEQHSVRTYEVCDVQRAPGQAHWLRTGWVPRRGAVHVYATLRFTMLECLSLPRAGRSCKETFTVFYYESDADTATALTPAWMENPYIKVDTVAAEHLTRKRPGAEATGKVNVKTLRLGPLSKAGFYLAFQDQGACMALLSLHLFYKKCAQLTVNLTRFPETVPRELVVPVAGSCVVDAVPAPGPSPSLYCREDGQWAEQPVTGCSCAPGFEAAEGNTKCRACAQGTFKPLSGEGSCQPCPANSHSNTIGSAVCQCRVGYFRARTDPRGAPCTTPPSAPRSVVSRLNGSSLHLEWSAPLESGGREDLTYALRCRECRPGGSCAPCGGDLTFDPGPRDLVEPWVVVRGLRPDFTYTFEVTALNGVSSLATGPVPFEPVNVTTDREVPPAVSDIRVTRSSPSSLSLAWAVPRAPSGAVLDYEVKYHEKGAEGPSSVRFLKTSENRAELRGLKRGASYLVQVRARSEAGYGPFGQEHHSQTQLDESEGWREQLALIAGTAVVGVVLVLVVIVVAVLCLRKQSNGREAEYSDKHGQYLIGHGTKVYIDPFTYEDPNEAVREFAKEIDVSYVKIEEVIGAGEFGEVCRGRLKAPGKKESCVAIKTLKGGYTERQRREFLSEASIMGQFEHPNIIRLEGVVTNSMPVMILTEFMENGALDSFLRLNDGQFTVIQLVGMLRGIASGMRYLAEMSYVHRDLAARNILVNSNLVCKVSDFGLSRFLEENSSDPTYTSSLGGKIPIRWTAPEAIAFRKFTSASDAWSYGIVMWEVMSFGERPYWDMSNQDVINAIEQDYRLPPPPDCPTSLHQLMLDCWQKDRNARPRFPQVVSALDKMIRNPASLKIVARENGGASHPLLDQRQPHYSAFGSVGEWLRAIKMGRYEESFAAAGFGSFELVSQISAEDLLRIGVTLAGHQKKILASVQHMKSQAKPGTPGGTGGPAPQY
To be noted: at 0.1 µM.

Assay [5] deals with T3, Ephrin type-B receptor 4 (Homo sapiens). To be noted: at 1 µM.
Assay [6] concerns the target Receptor tyrosine-protein kinase erbB-2 (Homo sapiens) (UniProt P04626). To be noted: at 0.1 µM.
For assay [7] the target is unchanged. To be noted: at 1 µM.
The target in assay [8] is Receptor tyrosine-protein kinase erbB-4 (Homo sapiens) (UniProt Q15303). To be noted: at 0.1 µM.
Sequence of Receptor tyrosine-protein kinase erbB-4 (Homo sapiens) (Q15303 whole entry): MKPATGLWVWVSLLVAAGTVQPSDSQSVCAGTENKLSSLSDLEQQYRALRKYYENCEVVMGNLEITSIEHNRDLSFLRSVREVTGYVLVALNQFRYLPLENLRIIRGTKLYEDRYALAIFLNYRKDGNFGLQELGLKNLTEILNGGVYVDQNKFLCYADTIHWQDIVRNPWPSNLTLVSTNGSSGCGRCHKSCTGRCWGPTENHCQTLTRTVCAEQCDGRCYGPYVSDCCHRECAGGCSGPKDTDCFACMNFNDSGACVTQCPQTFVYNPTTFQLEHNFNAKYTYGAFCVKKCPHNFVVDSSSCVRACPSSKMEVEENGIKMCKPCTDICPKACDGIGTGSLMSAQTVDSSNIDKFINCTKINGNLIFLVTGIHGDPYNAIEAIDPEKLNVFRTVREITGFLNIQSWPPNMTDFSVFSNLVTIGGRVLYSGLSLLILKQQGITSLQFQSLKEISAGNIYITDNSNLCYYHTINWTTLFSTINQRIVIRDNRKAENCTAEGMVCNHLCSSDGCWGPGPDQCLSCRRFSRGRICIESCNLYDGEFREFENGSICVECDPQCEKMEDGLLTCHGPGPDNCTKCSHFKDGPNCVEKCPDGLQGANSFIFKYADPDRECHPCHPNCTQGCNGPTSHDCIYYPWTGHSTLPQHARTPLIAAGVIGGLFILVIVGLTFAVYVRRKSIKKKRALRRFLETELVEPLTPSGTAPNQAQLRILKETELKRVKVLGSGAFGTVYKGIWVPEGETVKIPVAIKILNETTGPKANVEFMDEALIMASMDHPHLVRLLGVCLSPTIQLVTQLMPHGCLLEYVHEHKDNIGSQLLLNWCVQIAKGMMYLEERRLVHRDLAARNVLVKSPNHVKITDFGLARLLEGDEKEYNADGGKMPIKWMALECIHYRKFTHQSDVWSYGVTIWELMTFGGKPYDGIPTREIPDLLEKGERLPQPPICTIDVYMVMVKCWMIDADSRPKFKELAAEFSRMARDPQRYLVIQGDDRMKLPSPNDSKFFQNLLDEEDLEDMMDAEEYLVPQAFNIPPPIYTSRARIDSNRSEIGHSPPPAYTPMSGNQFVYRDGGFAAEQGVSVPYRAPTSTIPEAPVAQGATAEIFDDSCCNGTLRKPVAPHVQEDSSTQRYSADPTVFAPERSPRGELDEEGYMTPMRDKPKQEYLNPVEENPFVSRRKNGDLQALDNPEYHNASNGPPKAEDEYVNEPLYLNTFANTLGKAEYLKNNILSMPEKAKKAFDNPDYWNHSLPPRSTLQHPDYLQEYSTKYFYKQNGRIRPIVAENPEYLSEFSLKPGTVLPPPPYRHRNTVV
Assay [9] has the same target. To be noted: at 1 µM.
Assay [10] has as its target Tyrosine-protein kinase Fer (Homo sapiens) (UniProt P16591). To be noted: at 0.1 µM.
Assay [11] shares this target. To be noted: at 1 µM.
Assay [12] deals with Tyrosine-protein kinase Fes/Fps (Homo sapiens) (UniProt P07332). To be noted: at 0.1 µM.
Sequence of Tyrosine-protein kinase Fes/Fps (Homo sapiens) (P07332 whole entry): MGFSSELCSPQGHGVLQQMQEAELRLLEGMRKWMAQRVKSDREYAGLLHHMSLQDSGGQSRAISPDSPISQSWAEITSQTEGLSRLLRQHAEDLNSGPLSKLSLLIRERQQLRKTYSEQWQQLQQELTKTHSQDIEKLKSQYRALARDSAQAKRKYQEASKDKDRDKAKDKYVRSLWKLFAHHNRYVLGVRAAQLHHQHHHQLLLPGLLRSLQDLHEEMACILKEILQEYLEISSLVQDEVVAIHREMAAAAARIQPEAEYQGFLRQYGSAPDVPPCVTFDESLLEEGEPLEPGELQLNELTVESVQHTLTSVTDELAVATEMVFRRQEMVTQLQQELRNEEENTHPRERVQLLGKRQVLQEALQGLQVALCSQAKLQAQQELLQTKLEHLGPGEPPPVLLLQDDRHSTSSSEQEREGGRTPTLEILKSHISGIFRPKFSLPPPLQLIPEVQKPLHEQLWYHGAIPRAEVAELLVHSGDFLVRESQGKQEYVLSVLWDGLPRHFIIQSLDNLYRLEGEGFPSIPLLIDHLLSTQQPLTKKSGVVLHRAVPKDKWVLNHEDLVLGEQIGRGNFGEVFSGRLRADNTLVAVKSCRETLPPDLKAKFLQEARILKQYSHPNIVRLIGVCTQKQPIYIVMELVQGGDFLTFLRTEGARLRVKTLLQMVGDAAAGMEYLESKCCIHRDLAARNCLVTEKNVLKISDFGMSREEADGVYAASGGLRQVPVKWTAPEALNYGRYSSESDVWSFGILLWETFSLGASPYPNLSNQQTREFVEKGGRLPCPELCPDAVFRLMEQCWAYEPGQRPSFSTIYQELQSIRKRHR
Assay [13] shares this target. To be noted: at 1 µM.
The target of assay [14] is Fibroblast growth factor receptor 1 (Homo sapiens) (UniProt P11362). To be noted: at 0.1 µM.
Sequence of Fibroblast growth factor receptor 1 (Homo sapiens) (P11362 22-822 limits assumed): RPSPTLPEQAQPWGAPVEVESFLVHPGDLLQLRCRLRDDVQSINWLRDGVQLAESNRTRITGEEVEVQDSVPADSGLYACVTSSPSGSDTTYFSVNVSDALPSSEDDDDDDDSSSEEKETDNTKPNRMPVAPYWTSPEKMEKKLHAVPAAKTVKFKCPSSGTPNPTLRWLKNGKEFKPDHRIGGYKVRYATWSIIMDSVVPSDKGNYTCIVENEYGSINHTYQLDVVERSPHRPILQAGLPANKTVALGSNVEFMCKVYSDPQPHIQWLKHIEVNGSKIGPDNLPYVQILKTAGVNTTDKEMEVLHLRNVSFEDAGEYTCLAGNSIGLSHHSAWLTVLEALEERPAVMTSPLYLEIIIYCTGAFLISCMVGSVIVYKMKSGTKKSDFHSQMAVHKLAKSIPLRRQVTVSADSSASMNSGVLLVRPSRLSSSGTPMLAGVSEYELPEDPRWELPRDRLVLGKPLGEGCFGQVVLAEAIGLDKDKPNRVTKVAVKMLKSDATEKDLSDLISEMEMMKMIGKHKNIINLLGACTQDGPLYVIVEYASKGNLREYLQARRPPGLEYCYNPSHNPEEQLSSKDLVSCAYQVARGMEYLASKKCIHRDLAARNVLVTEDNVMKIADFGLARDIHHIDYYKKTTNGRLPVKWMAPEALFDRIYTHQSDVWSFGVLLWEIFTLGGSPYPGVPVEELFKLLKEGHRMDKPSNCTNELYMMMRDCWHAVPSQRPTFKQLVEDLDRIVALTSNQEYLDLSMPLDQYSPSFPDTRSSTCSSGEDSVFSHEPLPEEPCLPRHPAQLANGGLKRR
Assay [15] has the same target. To be noted: at 1 µM.
The target of assay [16] is Fibroblast growth factor receptor 2 (Homo sapiens) (UniProt P21802). To be noted: at 0.1 µM.
Sequence of Fibroblast growth factor receptor 2 (Homo sapiens) (P21802 22-821 limits assumed): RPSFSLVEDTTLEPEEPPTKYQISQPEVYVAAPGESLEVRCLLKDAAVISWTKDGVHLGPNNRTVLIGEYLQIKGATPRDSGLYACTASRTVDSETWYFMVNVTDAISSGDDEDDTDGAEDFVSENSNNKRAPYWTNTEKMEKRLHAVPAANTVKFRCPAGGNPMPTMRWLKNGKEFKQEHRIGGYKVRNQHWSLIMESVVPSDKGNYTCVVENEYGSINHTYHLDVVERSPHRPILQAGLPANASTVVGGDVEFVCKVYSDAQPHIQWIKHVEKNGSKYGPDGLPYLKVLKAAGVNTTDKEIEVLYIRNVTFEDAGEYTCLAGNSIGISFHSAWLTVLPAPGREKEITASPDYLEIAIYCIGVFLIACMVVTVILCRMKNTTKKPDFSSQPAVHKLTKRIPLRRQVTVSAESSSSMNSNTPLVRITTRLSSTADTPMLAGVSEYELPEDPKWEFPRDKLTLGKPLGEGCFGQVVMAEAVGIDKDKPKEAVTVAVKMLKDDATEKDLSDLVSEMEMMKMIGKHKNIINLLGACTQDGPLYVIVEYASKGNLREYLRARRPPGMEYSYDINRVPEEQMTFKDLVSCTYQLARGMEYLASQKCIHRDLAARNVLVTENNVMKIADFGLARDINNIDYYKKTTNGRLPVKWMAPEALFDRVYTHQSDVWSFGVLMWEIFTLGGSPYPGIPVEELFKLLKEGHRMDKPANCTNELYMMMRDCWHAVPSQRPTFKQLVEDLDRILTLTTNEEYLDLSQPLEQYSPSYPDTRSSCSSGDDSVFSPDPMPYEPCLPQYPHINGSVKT
For assay [17] the target is unchanged. To be noted: at 1 µM.
Assay [18] concerns the target Fibroblast growth factor receptor 3 (Homo sapiens) (UniProt P22607). To be noted: at 0.1 µM.
Assay [19] has the same target. To be noted: at 1 µM.
Assay [20] deals with Fibroblast growth factor receptor 4 (Homo sapiens) (UniProt P22455). To be noted: at 0.1 µM.

Sequence of Fibroblast growth factor receptor 3 (Homo sapiens) (P22607 23-806 limits assumed): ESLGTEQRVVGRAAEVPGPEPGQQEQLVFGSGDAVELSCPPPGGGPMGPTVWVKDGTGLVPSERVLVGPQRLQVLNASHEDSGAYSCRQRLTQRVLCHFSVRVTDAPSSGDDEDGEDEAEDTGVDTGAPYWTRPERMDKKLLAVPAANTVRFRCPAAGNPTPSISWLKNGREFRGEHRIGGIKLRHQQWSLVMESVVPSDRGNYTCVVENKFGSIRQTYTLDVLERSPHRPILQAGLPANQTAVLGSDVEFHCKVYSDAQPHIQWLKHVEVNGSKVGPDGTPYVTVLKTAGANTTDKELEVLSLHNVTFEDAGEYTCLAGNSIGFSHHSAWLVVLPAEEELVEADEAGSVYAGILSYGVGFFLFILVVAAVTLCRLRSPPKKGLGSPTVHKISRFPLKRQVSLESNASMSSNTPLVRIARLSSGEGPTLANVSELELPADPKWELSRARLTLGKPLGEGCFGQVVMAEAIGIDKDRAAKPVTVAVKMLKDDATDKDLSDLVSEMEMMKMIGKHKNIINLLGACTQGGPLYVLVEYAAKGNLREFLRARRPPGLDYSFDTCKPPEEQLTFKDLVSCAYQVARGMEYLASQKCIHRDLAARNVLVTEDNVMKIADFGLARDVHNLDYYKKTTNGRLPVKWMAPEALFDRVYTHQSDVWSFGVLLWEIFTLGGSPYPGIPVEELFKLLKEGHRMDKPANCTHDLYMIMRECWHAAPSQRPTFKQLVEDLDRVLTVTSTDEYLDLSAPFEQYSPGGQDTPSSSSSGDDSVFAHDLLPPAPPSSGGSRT

One may read the inhibition as the relative decrease from the control value, in per cent. Turning to `NC(=O)c1ccc2c(-c3ccnc(NCCCO)n3)c(-c3ccc(F)cc3)nn2c1`, the inhibition in assay [1] came out at 40.3%; in [2] it was 4.52%; in assay [3] it was 4.65%; in assay [4], 4.6%; in assay [5], 11.4%; in assay [6], 2.1%. The inhibition in [7] was found to be 3.13%; in assay [8] it was 16.8%; in [9], 39%; in assay [10], 6.31%; in assay [11], 6.71%; in assay [12], 3%. The inhibition in assay [13] came to 5.19%; in assay [14], 8.04%; in [15], 8.15%; in [16] it was 4.29%; in assay [17], 9.62%; in [18], 5.45%. The inhibition is 7.13% in assay [19] and 0.14% in assay [20].

Consider `Cc1ccc(-c2cc3c(NC(=O)C4CC4)ncnc3o2)cc1`, for which the inhibition turned out to be 36.6% in assay [1]; 5.13% in assay [2]; 1.62% in assay [3]; 3.05% in assay [4]; 12.9% in [5]; 0.91% in assay [6]. In addition, the inhibition in [7] is -0.45%; in [8] it was 9.66%; in [9], 11.1%; in assay [10], 8.51%; in assay [11] it was 6.82%; in assay [12], 4.78%. Besides, the inhibition in assay [13] was found to be 7.73%; in assay [14], 7.46%; in assay [15] it was 5.81%; in assay [16] it was 6.04%; in [17], 10.7%; in assay [18] it was 5.42%. The inhibition in [19] was 5.53%; in assay [20] it was 1.15%.

For the compound `COc1ccc(-c2nn3ncccc3c2-c2ccnc(Nc3ccc(F)c(F)c3)n2)cc1`, the inhibition was 18.6% in assay [1]; 4.77% in assay [2]; 3.59% in [3]; 1.49% in assay [4]; 7.6% in assay [5]; 4.95% in assay [6]. Besides, the inhibition in [7] amounted to 5.88%; in assay [8], 27.1%; in assay [9], 71.3%; in assay [10], 4.09%; in assay [11], 7.64%; in assay [12], 2.66%. Also, the inhibition in assay [13] stood at 2.57%; in assay [14] it was 4.92%; in [15] it was 0.84%; in assay [16] it was 5.14%; in [17], 7.4%; in assay [18], 5.17%. Besides, the inhibition amounted to 7.65% in assay [19] and 1.42% in assay [20].

Take `CS(=O)(=O)CCNCc1ccc(-c2ccc3ncnc(Nc4ccc(OCc5ccccc5)cc4)c3c2)o1`: the inhibition in [1] was 7.66%; in assay [2], 5.28%; in [3], 5.08%; in assay [4] it was 3.4%; in assay [5], 3%; in assay [6], 15.1%. The inhibition worked out at 73% in assay [7]; 84.6% in assay [8]; 96.6% in assay [9]; 1.45% in assay [10]; 0.38% in assay [11]; 3.93% in assay [12]. Also, the inhibition in assay [13] came to 3.54%; in assay [14], 6.5%; in [15] it was 3.85%; in [16], 3.26%; in assay [17], 4.3%; in assay [18], 4.56%. In addition, the inhibition came out at 3.89% in [19] and 1.63% in [20].

As for `CS(=O)(=O)Nc1ccc(-c2ccc3c(NC(=O)C4CC4)n[nH]c3c2)cc1`, the inhibition in assay [1] was 11.6%; in assay [2], 4.92%; in [3] it was 4.97%; in [4] it was 2.13%; in assay [5], 4.33%; in [6], -0.58%. The inhibition was -2.83% in assay [7]; -5.65% in assay [8]; 9.99% in assay [9]; 9.81% in [10]; 11.5% in [11]; 2.68% in assay [12]. The inhibition in [13] turned out to be 4.38%; in assay [14], 6.04%; in assay [15], 6.36%; in assay [16], 3.37%; in assay [17], 8.17%; in assay [18] it was 6.11%. Further, the inhibition was 5.97% in [19] and -2.39% in assay [20].
